High-throughput results: PubChem BioAssay, The Scripps Research Institute Molecular Screening Center
Compounds with a hit are over-represented: about 3.5% of the library has one in this group of screens.
TEAD-YAP block – TEAD-YAP interaction inhibition, primary screen, TEAD-YAP interaction inhibitor project, luminescence, HEK-TIYL cells; hit rate 1.4% among 640,000; TEAD-Gal4/YAP UAS-luciferase luminescence; inhibition, % at 9.12 µM; in the data active = inhibition above about 32%;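 also: 0% = median of test compound wells and 100% = reference inhibitor wells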
MITF inh – MITF inhibitors, primary screen, biochemical, AlphaScreen, human; AlphaScreen MITF homodimerization, bead proximity signal; Microphthalmia-associated transcription factor (Homo sapiens), O75030; inhibition, % at 2.6 µM; AID 1259374, 2018; hit rate 0.91% among 650,000; in the data active = inhibition above about 50%;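 also: 0% = vehicle wells with protein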
GPR151 ag – activators of human GPR151, primary screen, cell-based, PathHunter beta-arrestin, luminescence; G-protein coupled receptor 151 (Homo sapiens), Q8TDV0; PathHunter beta-arrestin GPR151 cells; activation, % at 11.2 µM; hit rate 1% among 650,000; in the data active = activation above about 4.9%;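 also: 0% = median of compound wells and 100% = cells with positive control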
Target sequence (Q8TDV0 whole entry, looked up): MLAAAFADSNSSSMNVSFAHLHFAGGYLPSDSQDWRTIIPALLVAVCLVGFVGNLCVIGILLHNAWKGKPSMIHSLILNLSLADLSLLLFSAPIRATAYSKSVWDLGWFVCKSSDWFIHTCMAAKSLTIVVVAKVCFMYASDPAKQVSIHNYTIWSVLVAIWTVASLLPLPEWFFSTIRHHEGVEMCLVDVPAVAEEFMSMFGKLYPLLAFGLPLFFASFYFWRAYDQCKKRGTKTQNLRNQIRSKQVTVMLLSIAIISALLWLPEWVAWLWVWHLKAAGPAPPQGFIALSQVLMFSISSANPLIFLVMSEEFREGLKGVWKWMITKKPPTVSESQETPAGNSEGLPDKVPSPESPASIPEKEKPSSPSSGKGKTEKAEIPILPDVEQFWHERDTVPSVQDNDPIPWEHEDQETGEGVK
FBW7 activator – FBW7 E3 ligase activators, primary screen, biochemical, AlphaScreen, human; F-box/WD repeat-containing protein 7 (Homo sapiens), Q969H0; AlphaScreen FBW7–phospho-cyclin E peptide binding, activator screen; normalized activity (activation), % at 26.1 µM; hit rate 0.13% among 650,000; in the data active = normalized activity above about 1.9%;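 also: purified mutant Fbw7 with reduced substrate affinity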
GPR151 confirm – GPR151 activators, triplicate retest, confirmation, cell-based, PathHunter beta-arrestin, luminescence. GPR151 PathHunter beta-arrestin cells, 90 min; % of EA-reagent control over plate median. activation, % at 11.2 µM. 6,700 tested, under 10 active. AID 1508609, 2020. shares compounds with GPR151 ag;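 active = mean percent activation across replicates above the confirmation screen cutoff of 4.91%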
GPR119 ag – GPR119 activators in beta-arrestin cells, counter-screen for GPR151 activator project, cell-based, PathHunter beta-arrestin, luminescence, triplicate; activation, % at 11.2 µM; hit rate 0.3% among 6,700; AID 1508611, 2020; shares compounds with GPR151 ag; 90 min; 0 = compound-well median, 100 = enzyme-acceptor control;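 active = mean percent activation in the counterscreen above 29.09%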;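 also: counterscreen on off-target GPR119 to flag nonselective hits from the GPR151 activator screen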
* hit, by the source's call; x = no result given.

SMILES	TEAD-YAP block	MITF inh	GPR151 ag	FBW7 activator	GPR151 confirm	GPR119 ag
C=CCNC(=O)C1CCN(S(=O)(=O)c2ccc(Br)cc2)CC1	8	-3	5.7*	0	1	-4
COCCN1C(=O)c2ccccc2C(C(=O)N2CCN(C)CC2)C1c1ccc(F)cc1 (stereo not drawn)	-11	-4	0	0	x	x
O=c1c2ccccc2ncn1CCCOc1ccccc1[N+](=O)[O-]	-85	1	4.9*	0	1	-2
CCOc1ccc(NC(=O)COC)cc1	-13	2	5.4*	0	1	6
CCC(C)NS(=O)(=O)c1ccc(Br)cc1 (stereo not drawn)	-5	8	1	0	x	x
CC(=O)c1ccc(NC(=O)CSc2nnc3[nH]c(=O)ccn23)cc1	10	30	-2	0	x	x
Cc1ccc(NC(=O)C2C3C=CC4(O3)C2C(=O)N(CCC2=CCCCC2)C4C(=O)NC2CCCCC2)cc1 (stereo not drawn)	-8	-3	0	0	x	x
C=C(C)CNc1nncc(-c2ccccc2C)n1	-5	-6	6.2*	0	0	1
CNC(=O)/C(C#N)=C/c1ccc(-c2nc3ccccc3s2)o1	-58	-5	5.5*	0	-1	-1
COc1ccc2c(c1)CC(C(=O)Nc1ccc(-c3cn[nH]c3)cc1OCCCO)CO2 (stereo not drawn)	-1	17	2	0	x	x
C=CCn1c2ccccc2n2cc(-c3ccccc3)nc12	-12	10	-2	1	x	x
COc1cc2nc(Nc3ccccc3)nc(Nc3ccc(N4CCOCC4)cc3)c2cc1OC	0	21	8.2*	0	0	4
Cc1cc(C(=O)N(CCn2cccn2)c2nc3c(F)cccc3s2)on1	-27	-3	3	0	x	x
Cc1ccc2nc(NC(=O)c3ccc([N+](=O)[O-])cc3)sc2c1	-12	17	0	0	x	x
CCc1cc2cc3c(cc2n2c(=O)n(Cc4nccc(OC)c4OC)nc12)OCO3	4	11	0	1	x	x
CCOC(=O)c1cccc(NC(=O)c2ccccc2OCC)c1	-4	9	5.5*	0	0	-5
COc1ccc(CCNC(=O)c2sc3nc(C)nc(N4CCC(C)CC4)c3c2C)cc1OC	-14	5	1	0	x	x
CCOC(=O)c1oc2ccccc2c1NC(=O)c1ccc(Cl)s1	-26	15	6.5*	0	-1	-2
COc1ccc(-c2nnc3n2N=C(c2cccc(OC)c2)CS3)cc1	4	-11	-1	0	x	x
Cc1csc2ncc(C(=O)N3CCc4ccccc43)c(=O)n12	-15	7	7.9*	0	2	-2
COC(=O)c1ccc(/C=C/C(=O)c2ccc(F)cc2)cc1	-40	0	3	0	x	x
O=C(Nc1ccc(C(=O)N2CCCC2)cc1)c1ccc(Br)o1	-23	-5	-9	0	x	x
CCNC(=O)C(=O)NCC1CCCN1S(=O)(=O)c1ccccc1 (stereo not drawn)	0	23	7.2*	0	-1	1
CCOC(=O)N1CCN(C(=O)CNC(=O)c2nn(-c3ccc(OC)cc3OC)c(=O)c3ccccc23)CC1	-11	3	5.3*	0	0	10
Cc1ccc(OCC(O)CN(CCO)CCO)cc1 (stereo not drawn)	-2	-19	1	0	x	x
CCOC(=O)CN1C(=O)SC(Nc2ccccc2)C1=O (stereo not drawn)	3	3	7.8*	0	0	8
O=c1c2ccccc2ncn1Cc1ccccc1Cn1cnc2ccccc2c1=O	6	12	0	0	x	x
Cc1ccc(N2C(=O)/C(=C/c3ccc(Cl)cc3)C=C2c2ccccc2)c(C)c1	-6	22	1	0	x	x
CCNC(=O)CNS(=O)(=O)c1ccc(C)cc1	2	4	7.9*	0	0	1
